Source: PubChem (National Center for Advancing Translational Sciences (NCATS))
Hits are enriched below; roughly 20% of the tested compounds scored in any of these assays.
Cycloheximide cs – counter-screen for Shiga toxin inhibitors: cycloheximide protein synthesis inhibition. max response, %. cell reporter, cycloheximide protein synthesis inhibition counterscreen. AID 2314. 12% of 300,000 active; in the data active means max response mostly above about 13%, no sharp cut-off; inactive means mostly below about 14%; further: read at 38.3 µM for the half of the compounds with a filed dose; 0% is about no effect
HCMV antiviral – blocks human cytomegalovirus replication; activity change, negative = inhibition, % at 57.5 µM; HFF cells, HCMV-luciferase reporter, 72 h; active compounds read low; 4.5% of 410,000 active; in the data active means activity change below about -60%; inconclusive means no clear call, values can overlap the other calls; inactive means above about -39%; further: on the % scale 0 is the no-effect control and ±100 the full control effect
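Two-dose cell screen: HFF monolayers treated with compounds and infected with luciferase-expressing HCMV at 1 PFU/cell, 72 h at 37C, then lysed for luciferase measurement.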
Pf growth 48h – inhibits P. falciparum growth in the first generation, 48 h | P. falciparum luciferase growth in erythrocytes, 48 h | Potency, µM (highest dose often 28.7 µM), inactives show top-dose activity change, negative = inhibition, hits mostly inhibitors | 5.9% of 310,000 active | AID 504832; further: potency means the concentration at half of the fitted maximal effect; on the % scale 0 is the no-effect control and ±100 the full control effect
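Here the parasites carry a stable luciferase gene and grow inside erythrocytes in Albumax-based RPMI medium with compound for one erythrocytic cycle. Activity is scored as loss of luminescent signal.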
Pf growth 96h – inhibits malaria parasite growth, 96 h | P. falciparum luciferase reporter growth, 96 h | Potency, µM (series often up to 28.7 µM), for the others: at the highest dose activity change, negative = inhibition, most hits filed as inhibitors | 6.9% of 320,000 active; further: potency means the concentration at half of the fitted maximal effect; on the % scale 0 is the no-effect control and ±100 the full control effect
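Readout is luminescence from an integrated firefly luciferase in P. falciparum. Red cells, 2% hematocrit and 0.05% parasitemia final, were cultured with compound through two parasite generations (96 hours) at 37 C, 5% CO2.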
Shiga toxin inh – Shiga toxin inhibition; 9.2% of 290,000 active; Vero cells, Shiga toxin protein synthesis inhibition reporter; inhibition, % at 38.7 µM; in the data active means inhibition mostly above about 28%, no sharp cut-off; inactive means mostly below about 43%; further: 0% is about no effect
Numbers without * were called inactive; i = inactive; ? = inconclusive; . = not tested or not shown; + = active, no number; [ ] = another dose, or the depositor's remark. Unless noted, the call rests on the fitted dose curve; in most records, active means well fitted inhibition curve with a large enough effect; inconclusive means small, poorly fitted or top-dose-only effect, or another doubt; inactive means no such curve, though single readings can be large or run the other way.

SMILES | Cycloheximide cs | HCMV antiviral | Pf growth 48h | Pf growth 96h | Shiga toxin inh
Cc1ccc(-c2nn(Cc3ccccc3)cc2C=O)cc1C | 49* | 25 | 35% | 46% | +
CC(=O)N1c2ccccc2CC1C(=O)NCc1cccc(Cl)c1 (centres undefined) | . | 38 | . | . | .
Cc1ccc(-c2nn3c(C)nnc3c3ccccc23)cc1S(=O)(=O)NCC(C)O (centres undefined) | . | -5 | . | . | .
O=C(Cc1ccccc1F)c1ccc(O)cc1O | 10 | 51 | 6% | ? | 21
O=C(CN(c1ccc(Cl)cc1)S(=O)(=O)c1ccc(Cl)c([N+](=O)[O-])c1)NCCc1ccc(F)cc1 | -7 | 25 | ? | 12µM* | -11
CCc1nnc(SCc2cccc(Cl)c2)c2cc3sccc3n12 | . | 23 | . | . | .
CC(C)NC(=O)CSc1nnc(CNC(=O)OC(C)(C)C)n1C | 12 | 18 | 1.9µM* | 40% | 2
O=C(Nc1nc2n(n1)C(c1ccc(F)cc1)C=C(c1ccccc1)N2)c1ccco1 (centres undefined) | . | -30 | . | . | .
COc1ccc(C(=O)Nn2c(SCC(=O)c3ccc(Cl)cc3)nc3ccccc3c2=O)cc1 | 17* | -17 | -60% | ? | 22
O=C(c1ccc(CN2CCOCC2)cc1)N1CCN(c2ccccc2)CC1 | -3 | 74 | 12% | 214% | 2
Cc1c(C(=O)c2no[n+]([O-])c2C(=O)c2cnn(C)c2C)cnn1C | -2 | -107* | -11% | 3% | 20
CC(C)(C)OC(=O)N1CCN(C(=O)c2[nH]cnc2C(=O)Nc2cccc(Cl)c2)CC1 | . | -13 | 4.1µM* | ? | .
COc1cc(OC)cc(C(=O)Nc2ccc(N3CCOCC3)cc2N2CCOCC2)c1 | . | 0 | ? | 13µM* | .
CCN(CC)S(=O)(=O)c1ccc2oc(C(=O)N3CCc4ccccc4C3)c(C)c2c1 | -5 | . | ? | 9.3µM* | 4
Cc1nccn1CCC(=O)Nc1ccc(Cl)cc1 | -5 | -22 | 5% | 4% | -14
CCOc1cc(/C=C/c2nc3ccccc3s2)ccc1OCC(=O)N1CCOCC1 | 16* | -31 | 0% | 0% | 37*
CN(C(=O)COC(=O)c1nc(Cl)c(Cl)c(Cl)c1Cl)C1CCS(=O)(=O)C1 (centres undefined) | 54* | -99* | 31%[1.15 µM] | 51%[1.15 µM] | 60
Cc1ccc(NC(=O)CN2CCCN(Cc3ccccc3Cl)S2(=O)=O)c(C)c1 | . | 0 | . | . | .
C=CSc1sc(Cl)c(N2CCOCC2)c1[N+](=O)[O-] | 15 | ? | 8.3µM* | 25% | 20
Cc1ccc2sc(N(Cc3cccnc3)C(=O)CCS(=O)(=O)c3ccccc3)nc2c1C | . | 0 | . | . | .
Cc1ccccc1-n1c(C)nnc1SCc1cc(=O)oc2ccc3ccccc3c12 | 0 | 21 | 10% | 15µM* | -9
Cc1cc(C)nc(NC(=O)CSc2nc3ccccc3s2)n1 | 33* | 119 | . | 12% | 83*
CCn1c(C(=O)O)c(CC(=O)Nc2cccc(C(F)(F)F)c2)c2ccccc21 | -4 | -15 | -7% | 0.74µM* | -1
O=C(CCn1c(=S)oc2ccccc21)Nc1ccc2c(c1)OCCO2 | 15* | 9 | 14% | 58% | 13
CCN1CCN(S(=O)(=O)c2cc(OCC(=O)NC3CCCCC3)c(C)cc2Cl)CC1 | -2 | -65* | 2.1µM* | 2% | -1
SMILES | Cycloheximide cs | HCMV antiviral | Pf growth 48h | Pf growth 96h | Shiga toxin inh
COc1ccc(SCCc2ccncc2)cc1 | -3 | -18 | 17% | 8% | -9
O=C(c1cc(-c2ccncc2)nc2ccc(Br)cc12)N1CCN(c2ccccn2)CC1 | -4 | 41 | -13% | . | 20
Fc1ccc(NN2CCOCC2)cc1-c1noc2ccccc12 | . | -5 | . | . | .
FC(F)(F)c1ccc(CN2C[C@@H]3C(c4ccccc4)C4(c5cccnc5)CC3(C4)[C@H]2c2ccccc2)cc1 (some centres undefined) | -6 | -26 | 2.3µM* | 3.3µM* | -6
CSc1ccc(CNC(=O)C2CCN(c3nnc(-n4cccc4CNc4ccc(C)cc4)s3)CC2)cc1 | . | -15 | . | . | .
Cn1c(=O)c2c(nc(N3CCN(Cc4ccccc4)CC3)n2CCCc2ccccc2)n(C)c1=O | 7 | -12 | 3.7µM* | 6.6µM* | 22
CC1CCN(C(C)C(=O)Nc2cc(S(=O)(=O)N3CCCCC3)ccc2Cl)CC1 (centres undefined) | . | ? | 12µM* | 9.3µM* | .
Cn1c(=O)[nH]c(=O)c2c1nc(N1CCN(Cc3ccccc3)CC1)n2CCCc1ccccc1 | 1 | -29 | 5.2µM* | . | 1
O=C1COc2ccc(C(=O)COC(=O)Cc3ccsc3)cc2N1 | 11* | -8 | -2% | 5% | 21
COc1cc([N+](=O)[O-])cc(/C=N\NC(=O)C2COc3ccccc3O2)c1O (centres undefined) | -2 | -35 | ? | -4% | 1
COc1ccc(NS(=O)(=O)c2ccc(-c3cnc(C4CC4)o3)cc2)cc1OC | -3 | -74* | -18% | ? | 19
Cc1c(NC(=O)CCCCCN2C(=O)C3C4C=CC(C4)C3C2=O)c(=O)n(-c2ccccc2)n1C (centres undefined) | -1 | 3 | 14% | 9.3µM* | 2
O=C(Nc1cccnc1)c1ccc(Br)s1 | 31* | -27 | 49% | 32% | 105*
O=C(NCc1ccncc1)c1ccc(NS(=O)(=O)c2ccccc2)cc1 | . | -31 | . | . | .
COc1ccc(NC(=O)NCc2cccn2Cc2ccc(F)cc2)cc1OC | . | -17 | . | . | .
CCC(C)NC(=O)c1ccc2c(c1)S(=O)(=O)c1ccccc1C2=O (centres undefined) | 32* | 31 | 19% | -21% | 14*
COC(=O)c1ccc(COc2c(F)c(F)cc(F)c2F)o1 | -4 | ? | 14%[0.00184 µM] | 19% | -5
COc1ccc(CC(=O)Nc2nc3ccccc3[nH]2)cc1 | 6 | -35 | ? | -3% | -7
CCOC(=O)N1CCN(C(=O)CN(c2ccc(C)cc2C)S(=O)(=O)c2ccccc2)CC1 | . | -14 | . | . | .
Cc1cccc(C)c1NC(=O)CSc1nnc(-c2cnccn2)n1C | -2 | 6 | 7% | 10% | -4
Cc1onc(C(=O)Nc2c(C)n(C)n(-c3ccccc3)c2=O)c1[N+](=O)[O-] | 3 | -16 | 0% | -12% | 8
COc1ccc(NC(=S)Nc2cc(C)[nH]n2)cc1Cl | 45* | 0 | 53% | 116% | 90*
Cc1oc(-c2ccc3ccccc3c2)nc1CN(C)C(C)c1ccncn1 (centres undefined) | -2 | -5 | 34% | 4% | -3
Nc1cccc2c1C(=O)N(CCOc1ccccc1F)C2=O | 19* | 83 | 206% | 314% | 46*
COc1ccc([C@@H]2CC=C(C(=O)O)CN2S(=O)(=O)c2ccc(C)cc2)cc1OC | . | -64* | -5% | 55% | .
Cc1cc(C)nc(N2CCC(C(=O)NCc3cccc(C(F)(F)F)c3)CC2)n1 | 1 | 21 | 2% | 2.1µM* | -12
CC(C)CC(NC(=O)C1CCC(C)CC1)C(=O)OCC(=O)c1ccc(Cl)cc1 (centres undefined) | . | 4 | . | . | .
Cc1ccc(C2=NN(S(C)(=O)=O)C(c3ccc4c(c3)OCO4)C2)cc1 (centres undefined) | 76* | 99 | 191% | 303% | +
Cc1ccc(NC(=O)C23CCC(C)(C(=O)[C@H]2Br)C3(C)C)cc1 (some centres undefined) | -2 | -62* | -16% | -2% | -11
CCOC(=O)c1c(-c2ccc(C)o2)csc1NC(=S)NC(=O)N(C)C | 1 | -13 | ? | ? | -13
